Structures are written as SMILES. Screen size: about 130,000 compounds; about 1,200 (0.92%) were called active. Where a call stands in place of a potency, no number is given. Inconclusive results (about 3%) are left out. The sample as a whole holds a higher share of actives than the screen did. A number with no mark means an inactive call. Calls come from the whole dose curve; as a rule, active = well fitted cell-killing curve with a large enough effect; inconclusive = small, poorly fitted or top-dose-only effect; inactive = no such curve, though single readings can be large or run the other way.
Potency is the fitted concentration of half-maximal effect.

The assay in a line: qHTS Screen for Compounds that Selectively Target Cancer Cells with p53 Mutations: Cytotoxicity of p53ts Cells at the Permissive Temperature. Note: nearly all actives have a fitted effect of over 55% in size. Particulars: H1299-p53A138V at 32C, ATP luminescence viability, 24 h; series mostly up to 46.1 µM. From the text: NIH Chemical Genomics Center [NCGC] NIH Molecular Libraries Screening Centers Network [MLSCN] MLSCN Grant: 1 X01 MH079844-01 Assay Submitter (PI): Dr. SUN, YI, University of Michigan NCGC Assay Overview: Synthetic Lethal Screen for Compounds to Kill Cancer Cells with p53 Mutation. Tumor suppressor gene p53 serves as a major cellular barrier against tumorigenesis. […] The goal of this screening is to identify small molecule probes that selectively kill cancer cells with mutations in p53. This screening was carried out using two lines of H1299 lung cancer cells. The H1299-p53 A138V line express a temperature sensitive p53 mutant (p53ts) in which the mutant p53 protein (A138V) is in the mutant confirmation when grown at 39C (the nonpermissive temperature) and in the wild type conformation when grown at 32C (the permissive temperature). A H1299-neo line (p53 null) grown at both 39C and 32C were used as counter-screens to filter out false positive associated with temperature shifting. The small molecular compounds that selectively target mutant p53-containing cancer cells were selected as candidate probes for further study. A cytotoxicity assay based on the measurement of ATP contents in cells was used in this screen. Concentration-responses of all the compounds in the library collection were determined in qHTS using the cell lines and temperature conditions as above.
NCGC Assay Protocol Summary: Both the H1299-p53A138V and H1299-neo cell lines were provided by Dr.Yi Sun, a PI at the University Michigan. The cells were maintained and cultured at 37C. The resuspended frozen cells were used to plate the cells in the 1536-well assay plates at a density of 600 cells per well in 5 ul medium. The assay plates with the cells were incubated at 37C for 16 to 30 hours before the experiments. The library compounds in DMSO solution were added to the cells in assay plates and incubated 24 hours at 39C (for mutant p53 conformation) or 32C (for normal p53 conformation as control). An ATP_lite assay kit (PerkinElmer) was used to determine the cell viability. Tomaxifen (100uM) was used as the positive control for cell killing. Data were normalized to the controls for basal activity (DMSO only) and 100% killing (100uM tamoxifen). AC50 values were determined from concentration-response data modeled with the standard Hill equation. P53 assay protocol: 1. Reagent; 5 uL H1299-p53A138V or H1299-neo cell cells/well 2. Time; overnight; 37C incubation 3. Compounds; 23 nL; 5.9 nM to 46 uM 4. Controls; 23 nL; Tamoxifen 100 uM 5. Time; 24 hr; 37C incubation 6. Reagent; 3 uL; ATP_Lite reagent 7. Time; 20 min; Room Temperature 8. Detection; Luminescence; Viewlux plate reader Keywords: p53, synthetic lethal, cancer, cell viability, cytotoxicity, H1299 cell line, luminescence, MLSMR, MLSCN, NIH Roadmap, qHTS, NCGC
On to `N#Cc1c(Cl)c(Cl)c(Cl)c(C#N)c1Cl`, for which the Potency is 3.98 µM (active).

With `CN(C)c1cccc(C(=O)Nc2nc3ccc(S(=O)(=O)NC(C)(C)C)cc3s2)c1`, the Potency result was “inactive”.

For the compound `COc1ccc(NC(=O)Nc2cccc3cccnc23)cc1`, the Potency is 12.6 µM (active).

As to `CC(C)Nc1nc(Cl)nc(NC(C)C)n1`, the Potency result was “inactive”.

Consider `CC[C@@H]1CN2CC[C@@H]1C[C@H]2[C@H](O)c1ccnc2ccc(OC)cc12`, for which the Potency entry was “inactive”.

On to `CC(C)Oc1ccc(NC(=O)c2cc3ccccc3o2)cc1`, for which the Potency is 6.31 µM (active).

For the compound `Cc1nnc(NC(=O)c2cccn(Cc3cccc(F)c3)c2=O)s1`, the Potency entry is “inactive”.

Turning to `CN(C)C1C(=O)C(C(N)=O)=C(O)[C@@]2(O)C(=O)C3=C(O)c4c(O)cccc4[C@@](C)(O)C3C[C@@H]12` (stereo not given in full), the Potency result is “inactive”.

Take `CC(C)(c1ccc(OC[C@@H]2CO2)cc1)c1ccc(OC[C@H]2CO2)cc1`: the Potency was 12.6 µM (active).

Take `CCOC(=O)c1ccc(N2C(=O)c3[nH]nc(-c4ccccc4)c3C2c2ccc(C(C)C)cc2)cc1` (stereo not given): the Potency result was “inactive”.

`C=CC#N`: the activity change, negative = cytotoxicity was -9.3% [at 1.84 µM].

For the compound `Cc1ccc(-n2c(/C=C/c3cccc(C(F)(F)F)c3)nc3ccccc3c2=O)cc1`, the Potency result is “inactive”.

Take `O=C(Nc1ccc(Cl)cc1C(=O)c1ccccc1)c1cc(Cl)cc(Cl)c1`: the Potency entry is “inactive”.

For `Cc1cccc(Cn2cccc(C(=O)Nc3ccc4c(c3)OCCO4)c2=O)c1`, the Potency result is “inactive”.

Take `Cn1cc(/C=C/c2nc3ccccc3c(=O)n2-c2ccccc2)c2ccccc21`: the Potency entry is “inactive”.

Take `CCN1C[C@]2(COC)C(O)C[C@H](OC)[C@@]34C5C[C@]6(O)C(OC)C(O)[C@](OC(C)=O)(C5C6OC(=O)c5ccccc5)C(C(OC)C23)C14` (stereo not given in full): the Potency result is “inactive”.

Consider `CC(=O)c1c(O)c(C)c(O)c(Cc2c(O)c3c(c(C(=O)/C=C\c4ccccc4)c2O)OC(C)(C)C=C3)c1O`, for which the Potency result was “inactive”.

As to `C[C@H](CCC(=O)O)[C@H]1CC[C@@H]2[C@H]3CC[C@H]4C[C@H](O)CC[C@@]4(C)[C@@H]3CC[C@@]21C`, the activity change, negative = cytotoxicity is 5.89% [at 9.22 µM].

Consider `Cc1ccc(NC(=O)N(Cc2ccc3c(c2)OCO3)C2CCN(Cc3ccccc3)CC2)cc1F`, for which the Potency result is “inactive”.

With `Cc1ccc(Cl)cc1N1CCN(C(=O)C2CCC(CNS(=O)(=O)c3cccs3)CC2)CC1` (stereo not given), the Potency entry is “inactive”.

The values above are taken from PubChem BioAssay AID924 (National Center for Advancing Translational Sciences (NCATS), 2007).
